From PubChem BioAssay (NCATS)
Several values for one entry are separate records, joined by “and”; a condition that tells them apart may be missing. Equal entries are not always repeated. Results filed as inconclusive are left out. Activity calls are given as the source filed them. The call rests on the fitted dose curve; in most records, active means well fitted curve in the direction sought with a large enough effect; inconclusive means small, poorly fitted or top-dose-only effect, or another doubt; inactive means no such curve, though single readings can be large; an effect the other way counts as inactive or inconclusive.

Legend:
[1] = Identifying Small Molecule Inhibitors of Pancreatic Cancer Stem Cells (SN12C, Spheroid) (AID 1259360); details: Potency: SN12C spheroid viability; further: potency means the concentration at half of the fitted maximal effect
How it was run: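 Cytotoxicity read by CellTiter-Glo luminescence after 48 h compound exposure at 37C; percent activity scaled between DMSO-treated cells and cell-free wells. Spheroid formats used cells pre-formed 14 days in stem cell media on hydrogel.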

[2] = Identifying Small Molecule Inhibitors of Pancreatic Cancer Stem Cells (A278, Adherent) (AID 1259361); further: nearly all actives have a fitted effect of over 35% in size
How it was run: (§1)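 Luminescent ATP readout (CellTiter-Glo) quantifies surviving cells after a 48 h drug incubation. Normalization uses DMSO wells as no inhibition and media-only wells as full inhibition; bortezomib served as positive control.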

[3] = Identifying Small Molecule Inhibitors of Pancreatic Cancer Stem Cells (Panc1, Adherent) (AID 1259362); details: Potency: viability; further: potency means the concentration at half of the fitted maximal effect
How it was run: as §1

[4] = P-glycoprotein substrates identified in KB-8-5-11 adenocarcinoma cell line, qHTS therapeutic library screen (AID 1346987); further: nearly all actives have a fitted effect of over 65% in size; further: potency means the concentration at half of the fitted maximal effect
How it was run: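 KB-8-5-11: colchicine-selected sub-line of KB-3-1 over-expressing P-gp; assay medium lacked colchicine. 72 h drug exposure at 37 degree C, CellTiter-Glo.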

[5] = NS1 protein of Zika virus - qHTS assay to identify small molecule inhibitors in human HEK 293 cells (AID 1347053); further: nearly all actives have a fitted effect of over 55% in size; further: potency means the concentration at half of the fitted maximal effect
How it was run: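 HEK 293 cells, seeded 20 h at 37 C, were pretreated with compound 1 h, then infected with ZIKV MR766 (MOI = 0.5) for 24 h. NS1 was read by TR-FRET with two anti-NS1 antibodies, normalized to uninfected and infected wells.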

[6] = qHTS of pediatric cancer cell lines to identify multiple opportunities for drug repurposing: Primary screen for TC32 cells (AID 1347089); further: nearly all actives have a fitted effect of over 60% in size; further: potency means the concentration at half of the fitted maximal effect
How it was run: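 qHTS, TC32, 48 h drug treatment, CellTiter-Glo luminescence as a proxy for metabolically active cells; primary top concentration 46 µM (MIPE 11-pt, NPC 8-pt); confirmatory 11-pt.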

[7] = qHTS of pediatric cancer cell lines to identify multiple opportunities for drug repurposing: Primary screen for DAOY cells (AID 1347090); further: nearly all actives have a fitted effect of over 55% in size; further: potency means the concentration at half of the fitted maximal effect
How it was run: (§2)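 Eight- or eleven-point concentration series, 48 h treatment at 37 degrees C in growth media; readout CellTiter-Glo luminescence. Potency and efficacy were taken from the concentration-response curves.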

[8] = qHTS of pediatric cancer cell lines to identify multiple opportunities for drug repurposing: Primary screen for SJ-GBM2 cells (AID 1347091); further: potency means the concentration at half of the fitted maximal effect
How it was run: as §2

[9] = qHTS of pediatric cancer cell lines to identify multiple opportunities for drug repurposing: Primary screen for A673 cells (AID 1347092); further: nearly all actives have a fitted effect of over 45% in size; further: potency means the concentration at half of the fitted maximal effect
How it was run: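 Luminescence from CellTiter-Glo, taken after 15 min at room temperature, served as the proxy for metabolically active cells following 48 h treatment. Both potency and efficacy were taken from curves fitted to the titration data.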

[10] = qHTS of pediatric cancer cell lines to identify multiple opportunities for drug repurposing: Primary screen for BT-37 cells (AID 1347094); further: potency means the concentration at half of the fitted maximal effect
How it was run: (§3)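 Viability was measured as metabolically active cells after 48 hours of treatment, read by CellTiter-Glo luminescence. Compounds were tested at multiple final concentrations, giving concentration-response curves.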

[11] = qHTS of pediatric cancer cell lines to identify multiple opportunities for drug repurposing: Primary screen for NB-EBc1 cells (AID 1347095); further: potency means the concentration at half of the fitted maximal effect
How it was run: as §3

[12] = qHTS of pediatric cancer cell lines to identify multiple opportunities for drug repurposing: Primary screen for SK-N-MC cells (AID 1347093); further: potency means the concentration at half of the fitted maximal effect
How it was run: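 Metabolically active cells were quantified by ATP-dependent luminescence (CellTiter-Glo, 15 min at room temperature) following 48 h treatment. Cells had been plated at 500-1,000 per well and settled for 5 h beforehand.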

[13] = P-glycoprotein substrates identified in KB-3-1 adenocarcinoma cell line, qHTS therapeutic library screen (AID 1346986); further: nearly all actives have a fitted effect of over 60% in size;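 further: potency means the concentration at half of the fitted maximal effect; potency is for cytotoxicity meaning loss of cell viability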
How it was run: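 KB-3-1 parental cells and P-gp-overexpressing KB-8-5-11 (colchicine omitted during assay) plated at 500 cells/well, dosed in dose-response, incubated 72 h at 37 degree C. CellTiter-Glo luminescence read; KB-8-5-11 also tested with tariquidar.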

SMILES	Potency [1]	IC50 (viability decrease) [2]	Potency [3]	Potency [4]	Potency [5]	Potency [6]	Potency [7]	Potency [8]	Potency [9]	Potency [10]	Potency [11]	Potency [12]	Potency [13]
COc1cccc2nc(-c3cccs3)nc(NN3C(=O)C=C(C)C3=O)c12	20.9 µM (active)	0.469 µM (active)	16.6 µM (active)	469 nM (active) and 1.64 µM (active)	3.72 µM (active)	1.86 µM (active)	2.35 µM (active)	0.935 µM (active)	2.35 µM (active)	0.863 µM (active)	0.332 µM (active)	–	–
O=C(C=Cc1cccnc1)NCCCCC1CCN(C(=O)c2ccccc2)CC1	0.0021 µM (active)	inactive	inactive	0.0166 µM (active)	inactive	0.0047 µM (active)	inactive	0.0166 µM (active)	–	–	0.0118 µM (active)	–	–
COc1ccc(C=Cc2cc(OC)c(OC)c(OC)c2)cc1O	2.09 µM (active)	0.0017 µM (active)	–	0.001 µM (active)	inactive	0.0004 µM (active)	0.001 µM (active)	0.001 µM (active)	0.001 µM (active)	0.0137 µM (active)	0.001 µM (active)	0.001 µM (active)	–
CC(C)c1ccc(Cn2ccc3c4c(N)nc(NC5CC5)nc4ccc32)cc1	8.33 µM (active)	0.332 µM (active)	0.743 µM (active)	1.18 µM (active)	3.32 µM (active)	4.15 µM (active)	14.8 µM (active)	3.72 µM (active)	2.96 µM (active)	12.2 µM (active)	4.69 µM (active)	–	–
C1Cc2[nH]nc(-c3nn[nH]n3)c2C1	inactive	inactive	–	inactive	inactive	–	inactive	inactive	inactive	inactive	inactive	–	inactive
C[C@@]12O[C@@H](C[C@]1(O)CO)n1c3ccccc3c3c4c(c5c6ccccc6n2c5c31)CNC4=O	23.5 µM (active)	1.66 µM (active)	–	2.35 µM (active) and 1.46 µM (active)	2.64 µM (active)	1.86 µM (active)	4.69 µM (active)	0.235 µM (active)	0.743 µM (active)	4.85 µM (active)	1.18 µM (active)	0.0372 µM (active)	0.206 µM (active)
CC(C)C[C@H](NC(=O)CNC(=O)c1cc(Cl)ccc1Cl)B(O)O	0.0833 µM (active)	–	0.187 µM (active)	1.32 µM (active)	0.418 µM (active)	2.94 µM (active)	0.235 µM (active)	0.187 µM (active)	1.48 µM (active)	0.485 µM (active)	0.526 µM (active)	–	–
CCN1CCN(CC(=O)Nc2ccc(-c3cccc4c(=O)cc(N5CCOCC5)oc34)c3sc4ccccc4c23)CC1	14.8 µM (active)	–	23.5 µM (active)	2.96 µM (active)	inactive	–	–	0.743 µM (active)	2.35 µM (active)	4.85 µM (active)	1.18 µM (active)	–	1.88 µM (active)
Cc1[nH]nc2ccc(-c3cncc(OC[C@@H](N)Cc4ccccc4)c3)cc12	18.7 µM (active)	–	4.69 µM (active)	2.35 µM (active) and 1.16 µM (active)	8.33 µM (active)	4.66 µM (active)	2.96 µM (active)	0.743 µM (active)	0.235 µM (active)	1.22 µM (active)	0.469 µM (active)	0.526 µM (active)	–
C=C1C(=CC=C2CCC[C@]3(C)[C@@H]([C@H](C)C=C[C@H](C)C(C)C)CC[C@@H]23)C[C@@H](O)C[C@@H]1O	inactive	–	26.4 µM (active)	inactive	inactive	11.7 µM (active)	1.87 µM (active)	0.743 µM (active)	0.469 µM (active)	0.968 µM (active)	0.526 µM (active)	0.469 µM (active)	inactive
C=CCn1c(=O)c2cnc(Nc3ccc(N4CCN(C)CC4)cc3)nc2n1-c1cccc(C(C)(C)O)n1	1.66 µM (active)	0.59 µM (active)	0.59 µM (active)	3.72 µM (active) and 5.8 µM (active)	0.418 µM (active)	2.62 µM (active)	0.372 µM (active)	0.166 µM (active)	0.0743 µM (active)	0.611 µM (active)	0.209 µM (active)	0.0833 µM (active)	–
CC=C1NC(=O)[C@H]2CSSCCC=C[C@H](CC(=O)N[C@H](C(C)C)C(=O)N2)OC(=O)[C@H](C(C)C)NC1=O	0.0053 µM (active)	0.0053 µM (active)	–	8.33 µM (active)	4.18 µM (active)	0.0587 µM (active)	0.0296 µM (active)	0.0148 µM (active)	0.0118 µM (active)	0.0109 µM (active)	–	0.0105 µM (active)	–
CC1(C)CCC(c2ccc(Cl)cc2)=C(CN2CCN(c3ccc(C(=O)NS(=O)(=O)c4ccc(N[C@H](CCN5CCOCC5)CSc5ccccc5)c(S(=O)(=O)C(F)(F)F)c4)cc3)CC2)C1	16.6 µM (active)	23.5 µM (active)	–	inactive	inactive	inactive	7.43 µM (active)	0.0235 µM (active)	4.69 µM (active)	13.7 µM (active)	0.0187 µM (active)	0.0118 µM (active)	–
CN1CCN(c2ccc3nc(-c4c(N)c5c(F)cccc5[nH]c4=O)[nH]c3c2)CC1	6.62 µM (active)	–	33.2 µM (active)	2.64 µM (active) and 8.2 µM (active)	–	14.7 µM (active)	inactive	20.9 µM (active)	14.8 µM (active)	15.3 µM (active)	3.72 µM (active)	14.8 µM (active)	5.17 µM (active)
c1ccc2c(CCNc3ccc(Nc4ccncc4)cc3)c[nH]c2c1	23.5 µM (active)	16.6 µM (active)	–	–	8.33 µM (active)	20.8 µM (active)	–	5.9 µM (active)	18.7 µM (active)	4.32 µM (active)	2.35 µM (active)	1.87 µM (active)	–
CC(=O)SC[C@@H](C)C(=O)N1CCC[C@H]1C(=O)N[C@@H](Cc1ccccc1)C(=O)O	inactive	–	inactive	inactive	inactive	inactive	inactive	inactive	inactive	–	–	inactive	–
Cc1ccc(C(=O)Nc2ccc(CN3CCN(C)CC3)c(C(F)(F)F)c2)cc1C#Cc1cnc2cccnn12	23.5 µM (active)	5.26 µM (active)	23.5 µM (active)	2.09 µM (active) and 3.66 µM (active)	11.8 µM (active)	–	18.7 µM (active)	3.72 µM (active)	2.35 µM (active)	–	–	2.35 µM (active)	–
CC(=O)OCCN1C(=O)c2c(C)nc3ccc(S(=O)(=O)N4CCOCC4)cc3c2C1=O	inactive	–	10.5 µM (active)	inactive	inactive	–	inactive	inactive	7.43 µM (active)	5.44 µM (active)	inactive	20.9 µM (active)	inactive
O=C(NCCS(=O)(=O)c1ccc(C(F)(F)F)cn1)c1ccc(Cl)cc1	inactive	inactive	–	–	inactive	inactive	–	inactive	inactive	–	inactive	–	inactive
Cc1ccc(-c2ncn(-c3ccc(Nc4nccc(-c5cccc(N6CCOCC6)c5)n4)cc3)n2)cn1	0.059 µM (active)	0.0743 µM (active)	0.0743 µM (active)	1.05 µM (active)	3.72 µM (active)	0.33 µM (active)	0.187 µM (active)	0.105 µM (active)	0.0935 µM (active)	–	0.209 µM (active)	0.0662 µM (active)	–
CN1CC[C@@H](c2c(O)cc(O)c3c(=O)cc(-c4ccccc4Cl)oc23)[C@@H](O)C1	0.118 µM (active)	0.0372 µM (active)	0.132 µM (active)	0.209 µM (active)	0.833 µM (active)	0.466 µM (active)	0.187 µM (active)	0.0526 µM (active)	0.0935 µM (active)	0.109 µM (active)	0.0743 µM (active)	0.118 µM (active)	–
CN1CCC(CNc2ccc3ncc(-c4cccc(OC(F)(F)F)c4)n3n2)CC1	23.5 µM (active)	18.7 µM (active)	–	13.2 µM (active) and 18.4 µM (active)	16.6 µM (active)	inactive	–	16.6 µM (active)	14.8 µM (active)	21.7 µM (active)	18.7 µM (active)	4.18 µM (active)	20.6 µM (active)
CN(C)CC=CC(=O)Nc1cc2c(Nc3ccc(F)c(Cl)c3)ncnc2cc1O[C@H]1CCOC1	23.5 µM (active)	23.5 µM (active)	1.48 µM (active)	9.35 µM (active)	inactive	–	5.9 µM (active)	3.72 µM (active)	3.72 µM (active)	–	–	1.66 µM (active)	–
CC(NCc1ccc2c(c1)nc(NC(=O)c1ccc(-c3cn[nH]c3)s1)n2CC(C)(C)O)C(C)(C)C (centres undefined)	0.469 µM (active)	–	0.264 µM (active)	4.18 µM (active)	4.69 µM (active)	2.62 µM (active)	2.96 µM (active)	0.296 µM (active)	0.187 µM (active)	0.485 µM (active)	0.418 µM (active)	0.743 µM (active)	–
Clc1ccc2ncc(-c3cccc(NC4CNC4)n3)n2c1	inactive	–	inactive	inactive	inactive	–	–	11.8 µM (active)	4.69 µM (active)	17.2 µM (active)	1.48 µM (active)	7.43 µM (active)	inactive
Nc1nc(-c2nn(Cc3ccccc3F)c3ncccc23)nc(N)c1N1CCOCC1	inactive	inactive	–	inactive	inactive	inactive	inactive	inactive	–	inactive	inactive	–	–
